Shown are actives, neighbours in structure and some others; about 4.6% of the full set was active somewhere.
D1 PAM: human D1 dopamine receptor positive modulation. HEK293 TREx D1 cells, calcium flux, dopamine EC20 potentiation. potentiation, % at 10 µM. hit rate 0.036% among 360,000; in the data active = potentiation above about 30%; also: 0% is about no effect
D1 agonist: agonists of human D1 dopamine receptor; P21728; HEK293 T-REx D1 cells, calcium flux, agonist mode; activation, % at 2 µM; hit rate 1% among 360,000; AID 504660; also: 0% is about no effect
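Inducible HEK293 T-REx D1 cells, force-coupled to calcium signalling, were plated at 4000 cells/well with tetracycline and held overnight at 30 C. After no-wash calcium dye loading, compound-evoked calcium rise over 180 s flagged agonists.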
D1 antag: antagonists of human D1 dopamine receptor | P21728 | HEK293 TREx D1 cells, calcium flux, dopamine EC80; stronger effect = lower value | activity change, negative = inhibition, % at 10 µM | hit rate 3.2% among 360,000 | AID 504652; in the data active = activity change below about -30%; also: % is scaled to controls: 0 for no effect and ±100 for the full control effect
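After overnight tetracycline induction at 30 C, force-coupled D1 HEK293 cells took up a no-wash calcium dye at room temperature. Compounds were added and monitored 180 s, and the response to EC80 dopamine was then recorded.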
TRHR ag: TRH receptor (human) agonism; P34981; TRHR cells, calcium flux fluo-8, FDSS agonist mode; activation, % at 2 µM; hit rate 0.18% among 360,000; also: 0% is about no effect
Target sequence (P34981 whole entry, looked up): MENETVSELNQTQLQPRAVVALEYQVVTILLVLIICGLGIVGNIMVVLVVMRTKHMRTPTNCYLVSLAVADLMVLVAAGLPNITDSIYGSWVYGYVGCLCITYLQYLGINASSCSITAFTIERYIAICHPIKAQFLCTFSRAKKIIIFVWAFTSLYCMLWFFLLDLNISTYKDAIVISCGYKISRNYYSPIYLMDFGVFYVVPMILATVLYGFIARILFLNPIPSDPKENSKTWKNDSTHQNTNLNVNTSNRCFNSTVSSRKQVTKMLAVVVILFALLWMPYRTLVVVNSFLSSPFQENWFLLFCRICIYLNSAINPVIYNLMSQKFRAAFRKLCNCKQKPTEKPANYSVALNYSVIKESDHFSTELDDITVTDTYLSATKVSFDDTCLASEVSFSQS
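Agonist-mode FDSS calcium read (Ex 480/Em 530, 1 s cycles) in 1536-well TRHR cells with fluo-8 dye, after 10-cycle baseline and 23 nL compound addition; TRH at EC20 (10 nM final) added afterwards for the enhancer phase.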
TRHR enhancer: allosterically enhances the human TRH receptor; hit rate 0.66% among 360,000; TRHR cells, fluo-8 calcium fluorescence, EC20 TRH enhancement; enhancement, % at 2 µM; P34981; in the data active = enhancement above about 30%; also: 0% is about no effect
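TRHR-expressing cells loaded with fluo-8 calcium dye were read kinetically (ex 480/em 530) during compound addition, then stimulated with an EC20 of TRH (10 nM final). Enhancement of the Gq-mediated intracellular calcium response was scored.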
Starred values were filed as active, the others as inactive. Rule as the data show it, unless noted: active = activation above about 30%; inactive = the rest.

SMILES	D1 PAM	D1 agonist	D1 antag	TRHR ag	TRHR enhancer
COc1cccc(N2CCN(C(=O)c3cnn(-c4ccc(C)cc4C)c3C3CCN(C(=O)OC(C)(C)C)CC3)CC2)c1	-0.9	1.1	-7.5	-0.6	-12.9
O=C(Nc1ccc(Cl)cc1)Nc1ccc(-c2cnco2)cc1	-10.3	11.3	-17.0	0.9	12.3
CS(=O)(=O)N(CC(=O)Nc1ccccc1Sc1ccccc1)c1cccc(Br)c1	-2.3	3.8	7.7	0.9	-4.0
Cc1ccc2c(c1)c1c(c(=O)n(-c3ccccc3C)c(=O)n1CC(=O)c1ccc(Cl)cc1)n2C	-1.9	3.7	-32.4*	-0.3	1.6
O=C(NCCCN1CCCC1=O)C(=O)Nc1cccc(F)c1	-6.0	6.8	-43.8*	0.0	6.5
COc1ccc(C(=O)NCCN2C(=O)S/C(=C\c3cccnc3)C2=O)c(OC)c1OC	-3.0	1.7	16.0	-0.5	6.0
C=CCOC(=O)C(=O)/C=C/c1c(C)n(C)n(-c2ccccc2)c1=O	1.4	-4.3	-40.3*	0.4	-2.7
COc1ccccc1-n1nnnc1SCC(=O)N(C)C1CCS(=O)(=O)C1 (stereo not given)	-0.2	1.0	-37.6*	0.5	0.8
COc1ccc(Cl)cc1NC(=O)NCC1CCN(Cc2cc(C)ccc2C)CC1	-9.4	29.7	-31.3*	1.3	1.1
O=C(OCCN1C(=O)c2cccc3c(N4CCOCC4)ccc(c23)C1=O)c1cccc(Cl)c1	-3.0	82.7*	23.8	35.1*	1.5
Oc1ccccc1-c1nnc(-c2ccc(C(F)(F)F)cc2)o1	-2.5	4.6	-13.0	-0.3	3.5
CCCCNC(=O)Cn1c(-c2ccc(OC)cc2)noc1=O	-8.0	-0.2	-23.2	0.2	-0.6
O=C(NCCS(=O)(=O)c1ccc(Br)cc1)c1ccccc1	-2.9	0.9	-12.4	0.0	2.0
O=C(c1ccccc1)N1CCN(Cc2cccc(Oc3ccccc3)c2)CC1	-3.3	5.9	-3.0	-0.3	-5.3
CN(C)c1ccc(/C=C(\C#N)C(=O)Nc2nc3c(s2)CCN(Cc2ccccc2)C3)cc1	-0.6	68.2*	-18.6	22.6	-5.8
Cc1c(Cc2ccccc2)sc(NC(=O)/C=C/c2cccc3ccccc23)c1C(N)=O	-10.9	0.8	-2.4	0.8	-2.9
COc1cccc(-c2nn(-c3ccccc3)cc2/C=C\C(=O)c2cccs2)c1	0.9	33.2*	-13.2	-0.4	1.6
Cc1ccc(Sc2nc(-c3ccccc3)nnc2C(F)(F)F)cc1	1.9	2.8	-1.5	0.1	-0.9
Cc1ccc(NC(=O)Cn2ccsc2=N)cc1S(=O)(=O)N(C)C	-4.8	3.3	-7.1	0.3	1.4
CC1=Nc2ccccc2/C1=C\c1nc(-c2ccc(C(F)(F)F)cc2)oc1O	-12.5	78.6*	18.5	24.9	-7.8
CC(C)=C(NC(=O)c1ccccc1Br)C(=O)NCCc1nc2ccccc2[nH]1	3.0	1.9	6.2	0.0	4.1
Cc1cc(C)n(CC(=O)NNC(=O)CCCOc2ccc(Cl)c(C)c2)n1	0.5	7.4	12.0	0.0	-0.2
CNC(=S)N1CCn2cccc2C1c1cc(OC)c(OC)c(OC)c1 (stereo not given)	-2.0	1.4	-10.2	-0.2	1.3
Cc1ccc2c(COC(=O)CNC(=O)c3ccccc3)cc(=O)oc2c1	-5.0	3.9	-50.2*	-0.2	0.2
Cc1ccc(S(=O)(=O)NCC2CCC(C(=O)NCc3cccnc3)CC2)cc1 (stereo not given)	-7.0	2.1	-32.1*	0.0	-2.4
SMILES	D1 PAM	D1 agonist	D1 antag	TRHR ag	TRHR enhancer
CC(C)CN(CC(C)C)C(=O)C1CCCN(S(=O)(=O)c2ccc3c(c2)oc(=O)n3C)C1 (stereo not given)	-1.0	0.6	-30.9*	-0.9	5.1
COc1cccc(NC(CNS(=O)(=O)c2ccc(C)cc2)c2ccccc2)c1 (stereo not given)	-2.1	2.4	-7.0	-1.2	7.5
COCCCN(CCCN)Cc1ccco1	-0.2	2.1	9.6	2.6	-8.1
Cc1cc(=O)[nH]c(-n2[nH]c3c(c2=O)CCCC3)n1	-3.5	21.1	-37.2*	-0.4	0.8
Cc1nc2cccnc2n1-c1cccc(C(=O)N2CCN(c3cccc(Cl)c3)CC2)c1	-3.7	5.3	-32.2*	-0.9	-4.2
Cn1cc(-c2nnnn2-c2cccc(C(F)(F)F)c2)c(C(F)(F)F)n1	-10.6	25.7	-37.0*	-0.8	18.1

High-throughput results (PubChem)
